# Assay results reported in paper PMC11006913.
# Substitutions are numbered along the chain they refer to.
# Assays:
# Assay in all cases: PBM; 200 nM protein, PBS
# Conditions in all cases: dsDNA, one strand shown
# [1] = target: T1, NKX2-4 (Homo sapiens, UniProt Q9H2Z4 175-261, T231S)
# T1 sequence: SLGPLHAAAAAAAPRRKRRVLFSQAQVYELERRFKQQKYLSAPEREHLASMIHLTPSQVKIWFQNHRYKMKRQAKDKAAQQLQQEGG
# [2] = target: T2, NKX2-4 (Homo sapiens, UniProt Q9H2Z4 175-261)
# T2 sequence: T1 sequence with S57T
# [3] = target: T3, NKX2-4 (Homo sapiens, UniProt Q9H2Z4 175-261, R246Q)
# T3 sequence: T1 sequence with S57T, R72Q
# [4] = target: HOXD13 (Homo sapiens, UniProt P35453 263-343, T313R)
# Chain of HOXD13 (Homo sapiens, UniProt P35453 263-343, T313R) (P35453 263-343 T313R): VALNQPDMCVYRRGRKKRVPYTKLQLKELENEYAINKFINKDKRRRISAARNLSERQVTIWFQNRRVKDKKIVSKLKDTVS
# [5] = target: HOXD13 (Homo sapiens, UniProt P35453 263-343)
# Chain of HOXD13 (Homo sapiens, UniProt P35453 263-343) (P35453 263-343): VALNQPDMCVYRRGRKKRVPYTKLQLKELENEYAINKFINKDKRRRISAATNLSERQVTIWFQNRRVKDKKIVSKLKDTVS
# [6] = target: HOXD13 (Homo sapiens, UniProt P35453 263-343, T313A)
# Chain of HOXD13 (Homo sapiens, UniProt P35453 263-343, T313A) (P35453 263-343 T313A): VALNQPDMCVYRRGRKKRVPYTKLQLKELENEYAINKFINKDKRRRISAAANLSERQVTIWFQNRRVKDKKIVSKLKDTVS
# [7] = target: PITX2 (Homo sapiens, UniProt Q99697 72-157)
sequence,measurement,setting,value
ACGCTGCG,binding signal,[1],"9.6 upbm affinity estimate (log intensity, higher = more binding, comparable within an allelic series)"
same,binding signal,[2],"9.57 upbm affinity estimate (log intensity, higher = more binding, comparable within an allelic series)"
same,binding signal,[3],"9.58 upbm affinity estimate (log intensity, higher = more binding, comparable within an allelic series)"
GAGCTGGC,binding signal,[1],"9.66 upbm affinity estimate (log intensity, higher = more binding, comparable within an allelic series)"
same,binding signal,[2],"9.73 upbm affinity estimate (log intensity, higher = more binding, comparable within an allelic series)"
same,binding signal,[3],"9.66 upbm affinity estimate (log intensity, higher = more binding, comparable within an allelic series)"
GCCCCCCA,binding signal,[4],"9.1 upbm affinity estimate (log intensity, higher = more binding, comparable within an allelic series)"
same,binding signal,[5],"9.22 upbm affinity estimate (log intensity, higher = more binding, comparable within an allelic series)"
same,binding signal,[6],"9.24 upbm affinity estimate (log intensity, higher = more binding, comparable within an allelic series)"
CGCGCGAG,binding signal,[4],"9.52 upbm affinity estimate (log intensity, higher = more binding, comparable within an allelic series)"
same,binding signal,[5],"9.48 upbm affinity estimate (log intensity, higher = more binding, comparable within an allelic series)"
same,binding signal,[6],"9.67 upbm affinity estimate (log intensity, higher = more binding, comparable within an allelic series)"
ACGGAAGG,binding signal,[7],"7.95 upbm affinity estimate (log intensity, higher = more binding, comparable within an allelic series)"
CTGCCAGC,binding signal,[7],"8.09 upbm affinity estimate (log intensity, higher = more binding, comparable within an allelic series)"
